Compounds with a hit are over-represented: about 4.1% of the library has one in this group of screens.
DAX1 inh-1 = inhibitors of DAX1 repression of SF-1 activated StAR promoter; inhibition, % at 6.8 µM; hit rate 1.1% among 370,000; HEK293T StAR-luciferase reporter, SF-1/DAX-1 repression relief;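 active = inhibition above the mean over all tested compounds plus 3 SD, cut at about 3.6% in these data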;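 note: 0% = DAX-1 cells with DMSO and 100% = cells lacking DAX-1 with DMSO; higher inhibition means more luminescence from relief of DAX-1 repression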
hgDAF12 agonist = hgDAF-12 agonism, primary luciferase screen. AID 687014. activation, % at 6.8 µM. HEK293 GAL4-hgDAF12 UAS-luciferase reporter, agonist luminescence; normalized to butyrate control. hit rate 1.8% among 370,000;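 active = activation above a cutoff set at the mean of all screened compounds plus 3 SD, cut at about 10% in these data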;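 note: 0% = DMSO wells and 100% = sodium butyrate wells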
DAX1 inh-2 = inhibits human nuclear receptor DAX1. inhibition, % at 6.75 µM. AID 504766. P51843. hit rate 0.99% among 340,000. HEK293 Gal4-DAX1 luciferase reporter, luminescence;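 active = inhibition above the mean over all tested compounds plus 3 SD, cut at about 4.2% in these data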;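 note: 0% = DAX1-transfected cells with DMSO and 100% = empty-vector control cells with DMSO; inhibition shows as a rise in luminescence from relieved DAX1 repression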
ssDAF-12 act = activators of S. stercoralis DAF-12 nuclear receptor; HEK293 ssDAF-12/GRIP1 lit1-tk-luc reporter, luminescence; % of 3 µM dafachronic acid response; activation, % at 6.8 µM; hit rate 1% among 370,000;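 active = activation above the mean over all tested compounds plus 3 SD, cut at about 0.9% in these data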;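 note: 0% = DMSO-only wells and 100% = 3 µM delta7-dafachronic acid wells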
hcDAF12 agonist = activators of H. contortus DAF-12 nuclear receptor; HEK293 hcDAF-12 lit1-tk-luc reporter, luminescence; 0% DMSO, 100% Δ7-dafachronic acid; activation, % at 6.8 µM; hit rate 1.4% among 370,000; AID 652067;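 active = activation above the mean of all tested compounds plus 3 SD, cut at about 5.5% in these data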;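 note: 100% = response to 3 µM Δ7-dafachronic acid high control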
LXRb hcDAF ctr = LXR-beta agonism as hcDAF-12 counter-screen | shares compounds with hcDAF12 agonist | HEK293 Gal4-LXR tk-luc reporter, luminescence, 24 h; normalized: DMSO 0%, positive control 100% | activation, % at 6.8 µM | 3,400 tested, under 10 active | AID 743027;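 active = mean percent activation of the reporter above a cutoff set as the average over tested compounds plus their standard deviation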
Target sequence (P55055 whole entry, looked up, the tested form may be a part): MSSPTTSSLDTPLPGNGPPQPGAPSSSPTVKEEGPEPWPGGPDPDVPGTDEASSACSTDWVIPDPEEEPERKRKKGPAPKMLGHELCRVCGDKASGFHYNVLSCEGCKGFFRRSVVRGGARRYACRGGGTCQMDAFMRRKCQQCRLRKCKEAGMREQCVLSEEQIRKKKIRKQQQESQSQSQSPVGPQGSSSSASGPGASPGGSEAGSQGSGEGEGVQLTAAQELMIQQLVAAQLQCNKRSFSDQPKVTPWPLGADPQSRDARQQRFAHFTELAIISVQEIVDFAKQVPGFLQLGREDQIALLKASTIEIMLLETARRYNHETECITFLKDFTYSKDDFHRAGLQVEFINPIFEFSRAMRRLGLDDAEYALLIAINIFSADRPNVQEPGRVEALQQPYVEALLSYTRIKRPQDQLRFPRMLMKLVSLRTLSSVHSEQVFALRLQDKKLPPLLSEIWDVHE
hcDAF12 conf = hcDAF-12 agonism, confirmation assay | AID 743032 | activation, % at 6.8 µM | hit rate 61% among 3,400 | HEK293 hcDAF-12 lit1-tk-luc reporter, luminescence; % of Δ7-dafachronic acid response | shares compounds with hcDAF12 agonist;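 active = mean activation across triplicate tests above the threshold derived from the earlier primary screen, cut at about 5.5% in these data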;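 note: 0% = DMSO only wells and 100% = 3 µM Δ7-dafachronic acid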
Numbers without * were called inactive; . = not tested or not shown; ! = not confirmed by another sample.

SMILES	DAX1 inh-1	hgDAF12 agonist	DAX1 inh-2	ssDAF-12 act	hcDAF12 agonist	LXRb hcDAF ctr	hcDAF12 conf
COCc1cc(C)nc(SCC(=O)Nc2nc(C)cs2)c1C#N	2	10	-2	0	9.7*	1	6.3*
COc1ccccc1N1CCN(C(=O)CCc2nnc3ccc(N4CCC(C)CC4)nn23)CC1	-1	-6	0	-2	-3	.	.
COc1ccc(C2CCC3(CCC(=O)N3CCOC(=O)NCc3ccc(Cl)cc3)CC2)cc1 (centres undefined)	-3	-4	.	-2	-4	.	.
Cc1[nH]n(C(N)=S)c(=O)c1N=Nc1ccc(Br)cc1	1	5	2	0	7.3*	1	14*
Cc1occc1C(=O)N/N=C/c1ccc(N(C)C)cc1	3	9	-2	0	7.3*	1	7.2*
CCn1nc(C)c(Br)c1-c1nc(CS(=O)(=O)c2ccc(F)cc2)no1	0	0	0	-1	0	.	.
CN(/N=C/c1c[nH]c2ccccc12)c1cnn(-c2ccc(F)c(Cl)c2)c(=O)c1Cl	1	3	-1	1	7.2*	0	1
N#Cc1ccc(/C=C2\CCCCn3c2nc2cc(C(=O)O)ccc2c3=O)cc1	1	1	2	-1	0	.	.
Cc1c(/N=C(\[O-])Nc2ccc(Br)cc2)sn[n+]1C	3	11*	.	1	7.0*	2	7.5*
O=C(N/N=C/c1c[nH]c2ccccc12)c1ccc(Br)cc1	0	3	-1	1.1*	7.3*	0	5
O=C(COC(=O)c1ccco1)Nc1ccc(N2CCOCC2)cc1	-1	0	0	-1	2	.	.
Cc1cc(-c2ccc3c(c2)COc2c4ccccc4nn2-3)on1	4.5*	10	4.8*	0	9.0*	2	10*
COc1ccc(OCc2cc(C(=O)N3CCC(OC)CC3)no2)c2ccccc12	3.8*	9	3	1	7.8*	0	6.4*
C=CCNC(=O)CN1CCN(C(c2ccccc2)c2ccccc2)CC1	0	-1	0	-2	-2	.	.
O=C(O)Cn1c(SCc2ccccc2)nc2ccccc21	0	-1	1	-1	-1	.	.
O=C(O)Cc1c[nH]c2ccccc12	0	-4	1	-1	3	.	.
COc1ccc(C(=O)N/N=C/c2ccc(N(C)c3ccccc3)cc2)cc1	-1	-2	.	-2	-3	.	.
CSc1cccc(NC(=O)c2cccc3cccnc23)c1	1	11*	2	2.3*	12*	1	8.5*
c1ccc2sc(N3CCOCC3)nc2c1	1	4	1	-1	1	.	.
O=C(Nc1cccc(F)c1)c1ccc2ncsc2c1	.	.	3	.	.	.	.
CCOCCCNC(=O)c1cc2c(=O)n3cccc(C)c3nc2s1	0	1	0	0	12*	0	3
CCOC(=O)C1(C)CCCCN1C(=O)c1cccc(Cl)c1 (centres undefined)	1	-1	.	-1	-1	.	.
C/C(N)=C(/C#N)C(=O)COC(=O)Cc1coc2cc(C)ccc12	0	0	0	0	4	.	.
COc1ccc(CN2CCN(C(=O)Cn3ncn4cccc4c3=O)CC2)c(OC)c1OC	-1	-1	-2	-1	-2	.	.
CCC(=O)Nc1sc(C(=O)Nc2ccccc2OC)c(C)c1C(=O)OC	0	2	0	0	2	.	.
SMILES	DAX1 inh-1	hgDAF12 agonist	DAX1 inh-2	ssDAF-12 act	hcDAF12 agonist	LXRb hcDAF ctr	hcDAF12 conf
COc1ccc(OCc2cc(C(=O)NC3CCOC(C)(C)C3)no2)c2ccccc12 (centres undefined)	4.1*	6	3	2.1*	7.9*	0	8.0*
COC(=O)[C@]12C[C@H](CC(=O)NCc3ccccc3)C(=O)N(Cc3cccc4ccccc34)C1=C[C@H](COCc1ccccc1)O[C@@H]2C	-1	1	.	0	-1	.	.
Brc1cccc(-c2nnc(-c3ccccc3)o2)c1	3.9*	10*	4	1.6*	11*	2	11*
CCc1c(-c2ccc(F)cc2)ncn1CCc1ccccc1OC	-1	0	.	-2	-1	.	.
Cc1ccc(NCC(=O)N/N=C/c2cc3ccccc3nc2Cl)cc1	1	14*	1	2.0*	7.6*	0	5.6*
c1ccc2[nH]c(-c3ccnc4ccccc34)nc2c1	1	6	-1	-1	6.7*!	0	7.9*
COc1ccc(OC)c(S(=O)(=O)N(CC(=O)NC2CCC(C)CC2)c2cc(C)cc(C)c2)c1 (centres undefined)	1	8	.	-1	1	.	.
COC(=O)C1CN(C2CCCC2)CCS(=O)(=O)N1Cc1ccc(Cl)cc1 (centres undefined)	-1	-4	.	-2	0	.	.
CC(C)C[C@H]1COc2cc(Br)ccc2S(=O)(=O)N1Cc1cn(Cc2ccc(F)cc2)nn1	1	4	.	-1	0	.	.
COC(=O)C(Cc1c[nH]c2ccccc12)NC(=O)c1cncc(Br)c1 (centres undefined)	0	1	1	0	5	.	.
CN1CCN(C2=C(Cl)C(=O)N(CCc3ccccc3)C2=O)CC1	1	6	0	-1	0	.	.
CC(=O)Nc1c(-c2ccc3ccccc3c2)nc2ccccn12	2	9	4.2*	1.9*	7.6*	1	7.3*
CC1CCCC(C)N1C(=O)COC(=O)CNC(=O)c1sc2ccccc2c1Cl (centres undefined)	0	0	-2	-1	4	.	.
CC(=O)Nc1ccc(CNc2nc(NC(C)C)nc3cc(-c4ccccc4)sc23)cc1	2	2	.	-1	-1	.	.
CNC(=O)NC(=O)C(OC(=O)CCNS(=O)(=O)c1ccccc1)c1ccccc1 (centres undefined)	0	1	1	0	7.2*	0	1
Cn1c2ccc(F)cc2c2nnc(SCCN3CCCCC3)nc21	1	5	2	1.1*	8.2*	0	6.9*
COC(=O)c1ccc(CSc2nnc(C)n2N)o1	0	0	1	-1	15*	0	-1
Nc1c(C(=O)Nc2ccc(Cl)c(C(=O)O)c2)sc2nc3c(cc12)CCCC3	0	1	0	-1	-1	.	.
CCOC(=O)N1CCN(C(=O)CSc2nc3c([nH]c4ccccc43)c(=O)n2CC)CC1	-5	1	0	0	8.3*	0	1
Cc1ccc2c(c1)CCCN2C(=O)c1cccs1	1	0	0	1	7.4*	0	3
CC(C)N=C1NN=C(c2cccs2)CS1	3	12*	2	1.4*	8.6*	1	11*
O=C(/C=C/Nc1cccc([N+](=O)[O-])c1)c1cccs1	2	13*	3	1.8*	13*	2	14*

High-throughput results deposited in PubChem by The Scripps Research Institute Molecular Screening Center.
